Compounds without any hit were thinned out: in the full panel of roughly 83,000, 20% have a hit.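 Growth was measured after 48 h exposure to one concentration of compound in 96-well plates. Values under 10 count as active.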 Values without a mark were called inactive. Activity calls are given as the source filed them.
Tests used:
Experiment in all cases: NCI-60 one-dose screen, 48 h (100 = growth as untreated, 0 = no growth, -100 = all killed)
Details in all cases: 10 µM unless noted
SR leukemia = system: SR leukemia
RPMI-8226 leukemia = system: RPMI-8226 leukemia
OVCAR-8 ovarian = system: OVCAR-8 ovarian
OVCAR-5 ovarian = system: OVCAR-5 ovarian
OVCAR-4 ovarian = system: OVCAR-4 ovarian
SK-OV-3 ovarian = system: SK-OV-3 ovarian
IGROV1 ovarian = system: IGROV1 ovarian
OVCAR-3 ovarian = system: OVCAR-3 ovarian
NCI/ADR-RES ovarian = system: NCI/ADR-RES ovarian
T-47D breast = system: T-47D breast
BT-549 breast = system: BT-549 breast
MDA-MB-435 melanoma = system: MDA-MB-435 melanoma
MCF7 breast = system: MCF7 breast
HCT-116 colon = system: HCT-116 colon
HCC-2998 colon = system: HCC-2998 colon
KM12 colon = system: KM12 colon
MDA-MB-468 breast = system: MDA-MB-468 breast
HS 578T breast = system: HS 578T breast
SW-620 colon = system: SW-620 colon

| Compound | growth (SR leukemia) | growth (RPMI-8226 leukemia) | growth (OVCAR-8 ovarian) | growth (OVCAR-5 ovarian) | growth (OVCAR-4 ovarian) | growth (SK-OV-3 ovarian) [%] | growth (IGROV1 ovarian) | growth (OVCAR-3 ovarian) | growth (NCI/ADR-RES ovarian) | growth (T-47D breast) | growth (BT-549 breast) | growth (MDA-MB-435 melanoma) | growth (MCF7 breast) | growth (HCT-116 colon) | growth (HCC-2998 colon) | growth (KM12 colon) | growth (MDA-MB-468 breast) | growth (HS 578T breast) | growth (SW-620 colon) |
| --- | --- | --- | --- | --- | --- | --- | --- | --- | --- | --- | --- | --- | --- | --- | --- | --- | --- | --- | --- |
| CSc1ccc(C(=O)Nc2ccc3nn(/C(C#N)=C/c4ccccn4)nc3c2)cc1 | -3.69% (active) | -42.5% (active) | -1.48% (active) | -86.2% (active) | 15.8% | 30.8 | -83% (active) | -92.6% (active) | 2.33% (active) | -26% (active) | -90.1% (active) | -44.9% (active) | -78.6% (active) | -93.8% (active) | -99.8% (active) | -43.6% (active) | -90.7% (active) |  |  |
| Cc1ccc(C2=NN(c3nc(-c4cc5ccccc5oc4=O)cs3)C(c3ccc(C)cc3)C2)cc1 (stereo unspecified) | 102% | 98.6% | 106% | 126% | 99.1% |  | 104% | 109% | 101% | 91.8% | 120% | 107% | 63.4% | 110% | 118% | 106% | 78.2% | 101% | 105% |
| CCCCn1c(O)c(N=Nc2nc(-c3cc4ccccc4oc3=O)cs2)c2cc(Br)ccc21 | 103% | 108% | 113% | 96.2% | 111% |  | 114% | 99.1% | 102% | 107% | 132% | 111% | 89.8% | 107% | 111% | 114% | 113% | 108% | 114% |
| Cc1ccc2c(N)c(C(=O)Nc3ccc(-c4ccccc4)cc3)sc2n1 | 43.1% | 49.2% | 73.4% | 71% | 47.3% | 60.3 | 72.5% | 79.1% | 50.5% | 29.5% | 53.2% | 69.1% | 43.2% | 29.5% | 101% | 77.3% | 17.8% |  |  |
| CC(=O)Nc1ccc(-c2cn(-c3cccc(C(=O)Nc4ccc(N5CCN(C)CC5)cc4)c3)nn2)cn1 | 68% | 70.4% | 81.6% | 107% | 93.4% | 93.8 | 88% | 109% | 89.2% | 94% | 74.6% | 100% | 45.9% | 62.9% | 85% | 68.9% | -9.89% (active) |  |  |
| COc1cc(CNC(=O)/C=C/c2ccc3c(c2)OCO3)ccc1OCc1cn(-c2cccc(C(F)(F)F)c2)nn1 | 41.5% | 40.9% | -9.92% (active) | 36.6% | 34.9% | 47.4 | 44.7% | 42.9% | 4.67% (active) | 17.1% | -10.7% (active) |  | 12.2% | -25.3% (active) | 8.65% (active) | 48.8% | -21.4% (active) |  |  |
| CC1CCCCN1CCCNC(=O)N/C(N)=N/c1nc2ccccc2s1 (stereo unspecified) | -17.1% (active) | 1.48% (active) | 75.2% | 38.2% | 74.9% | 58.8 | 47.9% | 72.4% | 64.1% | 57.2% | 55.6% |  | -9.89% (active) | 16.8% | 47.1% | 48.2% | 11.2% |  |  |
| CC1=C(C(=O)OCc2ccccc2)C(c2c(O)cc(O)cc2O)n2c(nc3ccccc32)N1 (stereo unspecified) | 18.5% | 81.9% | 77.9% | 73.6% | 84% | 44.4 | 51% | 33.6% | 31% | 62.6% | 55% | 1.29% (active) | 25% | 26.1% | 86.4% | 46.3% | -27.4% (active) |  |  |
| C(=C\c1cc(/C=C/c2ccccc2)c2ccccc2n1)/c1ccccc1 | 36.7% | 25.3% | 78.4% | 136% | 98.6% | 121 | 118% | 103% | 69.7% | 78.3% | 126% | 84.8% | 37.3% | 17.3% | 101% | 95.6% | 107% |  |  |
| COc1ccc(C(SCCNCc2cc(N(C)C)ccn2)(c2ccccc2)c2ccccc2)cc1 | -43.2% (active) | -27.1% (active) | -5.35% (active) | -13.8% (active) | 22.3% |  | 11.4% | -1.36% (active) | -46.1% (active) | -9.47% (active) | -13.4% (active) | -53.7% (active) | -48.5% (active) | -27% (active) | -81.9% (active) | -9.54% (active) | -58.2% (active) | -23.1% (active) | -50.5% (active) |
| COc1cccc(-c2c(C#N)c(-c3ccc(Cl)cc3)nc3n[nH]c(-c4ccc(Cl)cc4)c23)c1 | 16.3% | 7.25% (active) | 48.3% | 69% | 26.5% | 43.9 | 65.2% | 58% | 59.3% | 9.68% (active) | 44% | 46% | 36.2% | 20.6% | 56.6% | 32.5% | 61% |  |  |
| N#Cc1c(-c2cccc(O)c2O)cc(-c2ccc3ccccc3c2)[nH]c1=O | 12.1% | 60.9% | 69.8% | 79.5% | 69.5% | 77.6 | 48.8% | 18.9% | 90.6% | 68.9% | 52.8% | 72% | 59.8% | 34.5% | 74.3% | 19.5% | 58.6% |  |  |
| COc1cc2oc(-c3cccc(C(=O)Nc4cccc([N+](=O)[O-])c4)c3)cc(=O)c2c(OC)c1OC | 55% | 68.9% | 5.89% (active) | 83.5% | -6.32% (active) |  | 22.1% | 26.7% | -18.2% (active) | 26.8% | -15.9% (active) | 39.4% | 25.1% | 25.2% | 32.6% | 47.9% | 33% | -5.03% (active) | 83.1% |
| C=C1CC[C@@H]2[C@]3(C)COC(c4cn[nH]c4-c4ccccc4)O[C@@H]3CC[C@@]2(C)[C@@H]1C/C=C1/C(=O)OCC1O (stereo partly specified) | -18.9% (active) | -28.6% (active) | 33% | 22.6% | 11.5% | 107 | 30.6% | 34.7% | 37.8% | 19.3% | 52.2% | 1.5% (active) | -28.3% (active) | -20.3% (active) | 16.9% | -11.3% (active) | -37% (active) |  |  |
| CCOC(=O)C1=C(N)N(c2ccccc2)C2=C(C(=O)CC(C)(C)C2)C1c1cccc(Cl)c1Cl (stereo unspecified) | 56.3% | 50.7% | 59.4% | 87.6% | 65.8% | 82 | 83.6% | 87.4% | 51% | 71.6% | 68.8% | 87.8% | 60% | 40.1% | 86.9% | 76.6% | 47.8% |  |  |
| COc1cc(-c2ccc(/C=N/NC(=O)c3[nH]c4ccc(Br)cc4c3-c3ccccc3)s2)cc(OC)c1OC | 79% | 61.1% | 80.7% | 101% | 93.7% | 99.6 | 95.6% | 107% |  | 73.9% | 85.9% | 92.2% | 72.1% | 68.2% | 101% | 82.3% | 96.7% |  |  |
| N#Cc1c(-c2cccnc2)cc(-c2ccc3ccccc3c2)[nH]c1=O | 73.7% | 51.5% | 78% | 106% | 64.6% | 112 | 97.6% | 102% | 75.3% | 93% | 57.6% | 99.4% | 60.5% | 80% | 96.4% | 92.9% | 94.1% |  |  |
| COc1cc(-c2ccc(/C=N/NC(=O)c3[nH]c4ccc(Br)cc4c3-c3ccccc3)o2)cc(OC)c1OC | 78% | 63.2% | 67.2% | 99.6% | 92.3% | 92.6 | 95.1% | 95.6% | 59% | 85.7% | 95.4% |  | 70% | 76.7% | 110% | 82.3% | 88.6% |  |  |

From PubChem BioAssay (NCI)
